Measurements from the supplement of paper PMC10849652.
Of roughly 8,800 targets only a part is listed; those with a hit were picked by preference. About 0.5% of all pairs of compound and target were hits.

Legend:
Experiment in all cases: log2 fold change, soluble protein after heating vs DMSO (PISA); higher = thermal stabilisation; K562 lysate, 10 uM; active = over 0.2 and 3.5 SD of the protein, either way, in both replicates (recomputed)
[1] = compound: C=CC(=O)N1CCC[C@@H](n2nc(-c3ccc(Oc4ccccc4)cc3)c3c(N)ncnc32)C1 [ibrutinib]
Method in brief: (§1)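 A 30 min treatment with 10 μM compound was applied to crude K562 extract at 1 mg/mL protein in PBS pH 7.4 with 1 mM MgCl2. Heating for 3 min spanned 48°C-58°C, after which aliquots were pooled, adjusted to 0.5% NP-40 at 4°C and spun at 21,000xg for 90 min. TMTpro 16plex LC-MS/MS of the supernatant, with channel sums equalised, gave values recorded as log-two fold change in thermal stability against solvent controls, from duplicates.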

[2] = compound: CC(=O)c1cnc2ccc(-c3cc(Cl)c(O)c(Cl)c3)nc2c1N[C@H]1CC[C@H](CN(C)C)CC1
Method in brief: as §1

[3] = compound: CC(C)(C)Cn1c(N)nc2ccc(-c3[nH]c(C(C)(C)C)nc3-c3ccc(F)cc3)nc21 [ralimetinib]
Method in brief: as §1

[4] = compound: CC(C)(O)CC(=O)NCCn1ccc2ncnc(Nc3ccc(Oc4cccc(C(F)(F)F)c4)c(Cl)c3)c21
Method in brief: as §1

[5] = compound: CC(C)C1=C2N=C(C=C(N2N=C1)NCC3=CC=CC=C3)NCCCCCCN
Method in brief: as §1

[6] = compound: CC1=C(C(CC(=O)N1)C2=CC=C(C=C2)C(F)(F)F)C(=O)NC3=C(C=C4C(=C3)C=NN4)F
Method in brief: as §1

[7] = compound: CC1=C(C2=C(C=C1)C(=O)C3=CC=CC=C3N2CCCN)C
Method in brief: as §1

[8] = compound: CC1=C(C=C(C=C1)NC(=O)C2=CC(=CC=C2)C(C)(C)C#N)NC3=CC4=C(C=C3)N=CN(C4=O)C
Method in brief: as §1

[9] = compound: CC1=C(C=C(C=C1)NC(=O)C2=CC(=CC=C2)N(C)C)NC(=O)C3=CC=C(C=C3)O
Method in brief: as §1

[10] = compound: CC1=CC=C(C=C1)SC2=C3C=C(SC3=CN=C2)C(=O)N
Method in brief: as §1

[11] = compound: CCCS(=O)(=O)Nc1ccc(F)c(C(=O)c2c[nH]c3ncc(-c4ccc(Cl)cc4)cc23)c1F [vemurafenib]
Method in brief: as §1

[12] = compound: CCCS(=O)(=O)Nc1ccc(F)c(C(=O)c2c[nH]c3ncc(Cl)cc23)c1F
Method in brief: as §1

[13] = compound: CCN(CCCOc1ccc2c(Nc3cc(CC(=O)Nc4cccc(F)c4)[nH]n3)ncnc2c1)CCOP(=O)(O)O [barasertib]
Method in brief: as §1

[14] = compound: CC[C@@H]1C(=O)N(C)c2cnc(Nc3ccc(C(=O)NC4CCN(C)CC4)cc3OC)nc2N1C1CCCC1
Method in brief: as §1

[15] = compound: CC[C@@H]1C(=O)N(C)c2cnc(Nc3ccc(C(=O)N[C@H]4CC[C@H](N5CCN(CC6CC6)CC5)CC4)cc3OC)nc2N1C(C)C [volasertib]
Method in brief: as §1

[16] = compound: CCn1c(C(=O)N(C2CC2)C2CC2)cc2c3c(ncn3C)c(Nc3cc(C)n(C)n3)nc21
Method in brief: as §1

[17] = compound: CCn1cc(-c2ccnc3[nH]c(-c4cccc(CN(C)C)c4)cc23)c(-c2ccc(NC(=O)N(C)C)cc2)n1
Method in brief: as §1

[18] = compound: CN1CCC(CNc2ccc3ncc(-c4cccc(OC(F)(F)F)c4)n3n2)CC1
Method in brief: as §1

[19] = compound: CN1CCN(CCOc2cc(OC3CCOCC3)c3c(Nc4c(Cl)ccc5c4OCO5)ncnc3c2)CC1 [saracatinib]
Method in brief: as §1

[20] = compound: CN1CCN(c2nc(C3=C(c4c[nH]c5ccccc45)C(=O)NC3=O)c3ccccc3n2)CC1 [sotrastaurin]
Method in brief: as §1

Measured: log2 fold change

AMDHD2 isoform 3 (UniProt Q9Y303)
Sequence of UniProt Q9Y303 (Q9Y303 whole entry, looked up): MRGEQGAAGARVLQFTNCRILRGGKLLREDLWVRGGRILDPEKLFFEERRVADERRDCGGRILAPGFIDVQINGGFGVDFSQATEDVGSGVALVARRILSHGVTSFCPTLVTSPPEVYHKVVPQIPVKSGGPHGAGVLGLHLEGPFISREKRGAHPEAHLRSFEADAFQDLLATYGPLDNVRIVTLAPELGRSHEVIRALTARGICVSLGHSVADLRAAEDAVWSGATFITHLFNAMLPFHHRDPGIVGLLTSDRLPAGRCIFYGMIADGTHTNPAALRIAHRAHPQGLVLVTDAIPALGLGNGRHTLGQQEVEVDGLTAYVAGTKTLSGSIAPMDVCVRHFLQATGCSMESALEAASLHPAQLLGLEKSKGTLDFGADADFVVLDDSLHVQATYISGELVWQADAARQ
inactive: [1] 0.032 | [2] 0.006 | [3] -0.059 | [4] -0.025 | [5] -0.011 | [6] 0.009 | [7] 0.013 | [8] -0.015 | [9] -0.017 | [10] -0.017 | [11] 0.009 | [12] 0.019 | [13] -0.021 | [14] 0.003 | [15] 0.015 | [16] -0.024 | [17] -0.031 | [18] 0.005 | [19] -0.007 | [20] 0.019

ANXA5 (UniProt P08758)
inactive: [1] -0.009 | [2] -0.005 | [3] 0.014 | [4] 0.038 | [5] -0.026 | [6] 0.007 | [7] 0.032 | [8] -0.024 | [9] 0 | [10] 0.005 | [11] -0.034 | [12] -0.011 | [13] 0.003 | [14] -0.073 | [15] -0.001 | [16] 0.059 | [17] 0.022 | [18] -0.064 | [19] -0.008 | [20] 0.024

AIMP2 (UniProt Q13155)
inactive: [1] 0 | [2] 0.013 | [3] 0.044 | [4] 0.015 | [5] 0.044 | [6] 0.002 | [7] 0.018 | [8] -0.005 | [9] 0.019 | [10] 0.028 | [11] -0.026 | [12] 0.022 | [13] 0.031 | [14] -0.131 | [15] -0.063 | [16] -0.019 | [17] -0.008 | [18] -0.079 | [19] 0.018 | [20] 0.015

ARFGAP1 (UniProt Q8N6T3)
Sequence of UniProt Q8N6T3 (Q8N6T3 whole entry, looked up): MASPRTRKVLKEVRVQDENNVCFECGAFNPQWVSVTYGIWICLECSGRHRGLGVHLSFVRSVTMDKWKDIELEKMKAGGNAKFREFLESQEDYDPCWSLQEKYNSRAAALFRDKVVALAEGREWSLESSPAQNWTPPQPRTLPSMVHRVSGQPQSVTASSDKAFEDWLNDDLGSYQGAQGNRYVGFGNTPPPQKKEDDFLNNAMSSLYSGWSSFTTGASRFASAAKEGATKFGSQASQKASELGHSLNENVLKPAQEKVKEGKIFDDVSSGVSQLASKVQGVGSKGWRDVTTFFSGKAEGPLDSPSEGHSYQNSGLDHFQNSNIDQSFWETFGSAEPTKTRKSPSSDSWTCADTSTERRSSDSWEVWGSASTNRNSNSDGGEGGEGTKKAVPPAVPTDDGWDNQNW
inactive: [1] -0.118 | [2] 0.06 | [3] -0.018 | [4] -0.203 | [5] 0.019 | [6] 0.408 | [7] 0.136 | [8] -0.062 | [9] 0.061 | [10] -0.045 | [11] 0.063 | [12] -0.01 | [13] 0.225 | [14] 0.204 | [15] -0.02 | [16] 0.171 | [17] 0.001 | [18] 0.029 | [19] 0.056 | [20] -0.07

ACAT1 (UniProt P24752)
Sequence of UniProt P24752 (P24752 whole entry, looked up): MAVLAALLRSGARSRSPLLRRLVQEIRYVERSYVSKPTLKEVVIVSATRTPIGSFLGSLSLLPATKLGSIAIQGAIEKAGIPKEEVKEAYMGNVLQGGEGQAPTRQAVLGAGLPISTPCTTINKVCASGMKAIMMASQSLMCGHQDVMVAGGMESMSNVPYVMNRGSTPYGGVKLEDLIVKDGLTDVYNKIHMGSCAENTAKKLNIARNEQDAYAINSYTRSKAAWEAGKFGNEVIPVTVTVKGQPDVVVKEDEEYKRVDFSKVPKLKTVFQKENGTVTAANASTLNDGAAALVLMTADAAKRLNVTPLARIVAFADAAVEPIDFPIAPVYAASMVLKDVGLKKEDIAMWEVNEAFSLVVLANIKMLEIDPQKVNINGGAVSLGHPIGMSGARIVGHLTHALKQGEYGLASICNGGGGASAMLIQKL
inactive: [1] 0.002 | [2] 0.005 | [3] 0.003 | [4] 0.002 | [5] -0.002 | [6] 0.001 | [7] 0.034 | [8] -0.013 | [9] -0.007 | [10] 0.015 | [11] 0 | [12] -0.016 | [13] 0.006 | [14] 0.033 | [15] 0.019 | [16] 0.003 | [17] -0.038 | [18] -0.006 | [19] 0.011 | [20] 0.007

ABHD17A isoform 2 (UniProt Q96GS6)
inactive: [1] -0.03 | [2] 0.011 | [3] 0.039 | [4] -0.035 | [5] 0.032 | [6] -0.042 | [7] -0.065 | [8] -0.023 | [9] -0.097 | [10] -0.098 | [11] -0.007 | [12] -0.08 | [13] 0.007 | [14] 0.036 | [15] 0.012 | [16] 0.022 | [17] 0.001 | [18] 0.013 | [19] -0.027 | [20] -0.05

ARMCX3 (UniProt Q9UH62)
inactive: [1] -0.073 | [2] -0.027 | [3] 0.006 | [4] 0.013 | [5] -0.042 | [6] -0.053 | [7] -0.029 | [8] 0.004 | [9] 0.039 | [10] 0 | [11] -0.024 | [12] 0.027 | [13] 0.102 | [14] -0.033 | [15] -0.045 | [16] 0.021 | [17] -0.01 | [18] -0.049 | [19] 0.012 | [20] 0.016

ACYP1 (UniProt P07311)
Sequence of UniProt P07311 (P07311 whole entry, looked up): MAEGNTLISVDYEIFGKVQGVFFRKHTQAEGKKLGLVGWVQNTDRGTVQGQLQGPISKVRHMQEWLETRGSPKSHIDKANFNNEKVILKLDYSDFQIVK
inactive: [1] 0.056 | [2] 0.027 | [3] 0 | [4] -0.024 | [5] -0.011 | [6] -0.021 | [7] 0.015 | [8] -0.013 | [9] -0.024 | [10] 0.021 | [11] -0.038 | [12] -0.024 | [13] 0.024 | [14] -0.005 | [15] 0.032 | [16] 0.006 | [18] -0.082 | [19] 0.003 | [20] -0.032
active: [17] 0.284

ARAF (UniProt P10398)
inactive: [1] 0.071 | [2] -0.012 | [3] 0.029 | [4] -0.01 | [5] 0.058 | [6] -0.007 | [7] 0.004 | [8] 0.004 | [9] 0.041 | [10] 0.003 | [12] 0.058 | [13] 0.015 | [14] -0.069 | [15] -0.038 | [16] -0.015 | [17] 0.042 | [18] 0 | [19] 0.005 | [20] 0.002
active: [11] 0.411

ADRM1 (UniProt Q16186)
Sequence of UniProt Q16186 (Q16186 whole entry, looked up): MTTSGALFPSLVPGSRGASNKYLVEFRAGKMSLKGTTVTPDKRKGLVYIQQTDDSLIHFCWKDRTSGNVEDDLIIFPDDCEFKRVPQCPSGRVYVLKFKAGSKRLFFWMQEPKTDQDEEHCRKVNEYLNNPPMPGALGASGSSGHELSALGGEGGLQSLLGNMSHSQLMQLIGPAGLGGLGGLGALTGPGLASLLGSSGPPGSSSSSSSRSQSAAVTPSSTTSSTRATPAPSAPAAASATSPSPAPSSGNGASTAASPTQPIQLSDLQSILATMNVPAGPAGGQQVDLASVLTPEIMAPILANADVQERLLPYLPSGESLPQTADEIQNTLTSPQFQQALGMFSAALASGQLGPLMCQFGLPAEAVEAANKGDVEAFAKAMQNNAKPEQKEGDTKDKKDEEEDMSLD
inactive: [1] 0.005 | [2] -0.009 | [3] 0.027 | [4] -0.007 | [5] 0.026 | [6] -0.028 | [7] -0.011 | [8] 0.019 | [9] 0.012 | [10] -0.01 | [11] -0.01 | [12] 0.033 | [13] 0.031 | [14] -0.026 | [15] -0.036 | [16] 0.008 | [17] -0.024 | [18] -0.027 | [19] 0 | [20] 0.002

AK1 (UniProt P00568)
Sequence of UniProt P00568 (P00568 whole entry, looked up): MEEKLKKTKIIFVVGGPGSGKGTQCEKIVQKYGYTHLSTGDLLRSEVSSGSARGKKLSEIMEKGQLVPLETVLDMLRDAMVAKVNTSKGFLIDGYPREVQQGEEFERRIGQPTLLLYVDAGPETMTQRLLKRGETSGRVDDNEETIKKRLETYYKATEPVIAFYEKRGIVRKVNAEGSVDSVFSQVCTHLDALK
inactive: [1] -0.001 | [2] 0.006 | [3] 0.006 | [4] -0.021 | [5] -0.029 | [6] -0.008 | [7] 0.043 | [8] -0.024 | [9] -0.002 | [10] 0.009 | [11] 0.01 | [12] -0.036 | [13] -0.012 | [14] -0.027 | [15] 0.021 | [16] 0.017 | [18] -0.135 | [19] -0.012 | [20] -0.024
active: [17] 0.332

AP3D1 isoform 5 (UniProt O14617)
Sequence of UniProt O14617 (O14617 whole entry, looked up): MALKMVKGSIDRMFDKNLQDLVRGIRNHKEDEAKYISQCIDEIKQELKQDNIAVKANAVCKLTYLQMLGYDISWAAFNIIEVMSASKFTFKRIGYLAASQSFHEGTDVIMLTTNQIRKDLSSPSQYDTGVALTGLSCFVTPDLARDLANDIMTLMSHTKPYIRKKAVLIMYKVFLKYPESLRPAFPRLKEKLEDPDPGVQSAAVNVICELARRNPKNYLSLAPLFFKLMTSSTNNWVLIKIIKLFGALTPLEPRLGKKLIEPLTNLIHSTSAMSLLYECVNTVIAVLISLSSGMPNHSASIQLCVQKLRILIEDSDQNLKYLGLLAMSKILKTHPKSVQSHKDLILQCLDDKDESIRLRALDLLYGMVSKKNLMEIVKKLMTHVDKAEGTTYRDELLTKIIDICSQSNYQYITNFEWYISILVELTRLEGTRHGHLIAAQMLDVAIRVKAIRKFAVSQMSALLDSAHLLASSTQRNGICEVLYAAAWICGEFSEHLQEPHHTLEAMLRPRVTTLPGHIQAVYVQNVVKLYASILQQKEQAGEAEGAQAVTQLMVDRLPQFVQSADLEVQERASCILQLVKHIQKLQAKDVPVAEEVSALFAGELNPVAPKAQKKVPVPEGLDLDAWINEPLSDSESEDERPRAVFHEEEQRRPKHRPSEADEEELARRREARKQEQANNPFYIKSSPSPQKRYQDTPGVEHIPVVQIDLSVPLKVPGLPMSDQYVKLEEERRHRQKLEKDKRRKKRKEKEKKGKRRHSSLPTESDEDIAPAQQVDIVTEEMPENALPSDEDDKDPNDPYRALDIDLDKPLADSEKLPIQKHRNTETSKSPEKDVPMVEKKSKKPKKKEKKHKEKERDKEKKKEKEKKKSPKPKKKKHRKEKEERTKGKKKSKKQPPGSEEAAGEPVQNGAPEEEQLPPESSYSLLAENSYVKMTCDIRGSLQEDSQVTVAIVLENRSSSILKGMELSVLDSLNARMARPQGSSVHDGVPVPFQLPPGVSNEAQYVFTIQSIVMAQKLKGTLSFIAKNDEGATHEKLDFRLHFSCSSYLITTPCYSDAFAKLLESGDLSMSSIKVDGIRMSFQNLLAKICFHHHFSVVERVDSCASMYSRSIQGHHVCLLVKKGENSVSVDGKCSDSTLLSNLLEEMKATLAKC
inactive: [1] 0.033 | [2] -0.012 | [3] 0.028 | [4] -0.012 | [5] -0.007 | [6] -0.014 | [7] -0.024 | [8] 0.011 | [9] 0.01 | [10] 0.006 | [11] -0.001 | [12] -0.002 | [13] 0.036 | [14] -0.004 | [15] 0 | [16] 0.002 | [17] -0.08 | [18] 0.034 | [19] 0.001 | [20] 0.013

ADD1 isoform 3 (UniProt P35611)
Sequence of UniProt P35611 (P35611 whole entry, looked up): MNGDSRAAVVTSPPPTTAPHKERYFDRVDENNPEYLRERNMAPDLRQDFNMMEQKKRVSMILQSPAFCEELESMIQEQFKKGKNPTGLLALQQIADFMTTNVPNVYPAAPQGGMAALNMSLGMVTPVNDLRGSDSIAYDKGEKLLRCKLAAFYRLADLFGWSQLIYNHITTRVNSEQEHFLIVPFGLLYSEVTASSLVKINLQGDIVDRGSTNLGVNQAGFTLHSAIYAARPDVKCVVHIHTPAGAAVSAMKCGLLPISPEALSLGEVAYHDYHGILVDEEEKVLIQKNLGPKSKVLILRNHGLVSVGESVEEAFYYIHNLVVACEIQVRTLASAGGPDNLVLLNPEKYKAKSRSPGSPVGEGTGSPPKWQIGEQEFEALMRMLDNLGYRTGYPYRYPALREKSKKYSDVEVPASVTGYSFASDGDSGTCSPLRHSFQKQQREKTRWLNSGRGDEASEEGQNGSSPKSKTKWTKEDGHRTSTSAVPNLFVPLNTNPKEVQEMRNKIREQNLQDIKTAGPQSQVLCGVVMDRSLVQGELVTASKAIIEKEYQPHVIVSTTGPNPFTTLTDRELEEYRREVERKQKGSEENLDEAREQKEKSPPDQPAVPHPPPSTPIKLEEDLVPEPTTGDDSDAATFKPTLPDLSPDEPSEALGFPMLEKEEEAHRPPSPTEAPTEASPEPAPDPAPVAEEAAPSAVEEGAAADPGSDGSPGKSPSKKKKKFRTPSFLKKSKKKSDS
inactive: [1] -0.006 | [2] -0.009 | [3] 0 | [4] -0.01 | [5] -0.005 | [6] 0.007 | [7] -0.038 | [8] 0.005 | [9] -0.009 | [10] -0.019 | [11] -0.025 | [12] -0.002 | [13] -0.001 | [14] 0.036 | [15] 0.007 | [16] -0.002 | [17] -0.013 | [18] 0.054 | [19] 0.002 | [20] 0

AIFM2 (UniProt Q9BRQ8)
Sequence of UniProt Q9BRQ8 (Q9BRQ8 whole entry, looked up): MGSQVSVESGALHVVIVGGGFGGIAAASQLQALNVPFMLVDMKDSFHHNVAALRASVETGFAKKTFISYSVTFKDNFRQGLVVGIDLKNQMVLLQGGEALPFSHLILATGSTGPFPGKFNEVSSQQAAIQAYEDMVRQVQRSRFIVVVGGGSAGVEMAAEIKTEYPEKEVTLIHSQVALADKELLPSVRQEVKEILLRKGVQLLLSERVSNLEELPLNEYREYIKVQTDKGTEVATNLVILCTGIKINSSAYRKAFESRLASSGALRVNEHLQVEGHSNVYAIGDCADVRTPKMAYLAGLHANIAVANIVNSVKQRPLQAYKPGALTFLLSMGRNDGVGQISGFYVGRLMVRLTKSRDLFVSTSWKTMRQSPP
inactive: [1] -0.016 | [2] -0.075 | [3] 0.028 | [5] 0.275 | [6] -0.033 | [7] -0.161 | [8] -0.04 | [9] -0.051 | [10] 0.024 | [11] -0.19 | [12] 0.091 | [13] -0.029 | [14] -0.018 | [15] -0.004 | [16] -0.089 | [17] -0.057 | [18] 0.149 | [19] -0.062 | [20] 0.036
active: [4] 0.643

ANXA2 isoform 2 (UniProt P07355)
Sequence of UniProt P07355 (P07355 whole entry, looked up): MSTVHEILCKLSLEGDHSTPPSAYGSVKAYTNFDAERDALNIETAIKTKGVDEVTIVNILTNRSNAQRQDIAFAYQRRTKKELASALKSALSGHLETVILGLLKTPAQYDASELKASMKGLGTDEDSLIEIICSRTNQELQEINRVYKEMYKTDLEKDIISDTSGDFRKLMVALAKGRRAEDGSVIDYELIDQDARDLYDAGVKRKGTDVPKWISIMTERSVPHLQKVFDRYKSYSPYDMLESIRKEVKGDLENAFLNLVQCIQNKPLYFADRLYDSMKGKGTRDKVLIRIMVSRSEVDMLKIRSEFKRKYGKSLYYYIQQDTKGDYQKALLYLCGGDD
inactive: [1] -0.013 | [2] 0.012 | [3] -0.009 | [4] 0.033 | [5] -0.01 | [6] 0.006 | [7] 0.048 | [8] -0.024 | [9] -0.01 | [10] 0.013 | [11] -0.03 | [12] -0.004 | [13] -0.021 | [14] 0 | [15] 0.017 | [16] 0.033 | [17] -0.003 | [18] -0.02 | [19] 0.013 | [20] -0.012

AIP (UniProt O00170)
Sequence of UniProt O00170 (O00170 whole entry, looked up): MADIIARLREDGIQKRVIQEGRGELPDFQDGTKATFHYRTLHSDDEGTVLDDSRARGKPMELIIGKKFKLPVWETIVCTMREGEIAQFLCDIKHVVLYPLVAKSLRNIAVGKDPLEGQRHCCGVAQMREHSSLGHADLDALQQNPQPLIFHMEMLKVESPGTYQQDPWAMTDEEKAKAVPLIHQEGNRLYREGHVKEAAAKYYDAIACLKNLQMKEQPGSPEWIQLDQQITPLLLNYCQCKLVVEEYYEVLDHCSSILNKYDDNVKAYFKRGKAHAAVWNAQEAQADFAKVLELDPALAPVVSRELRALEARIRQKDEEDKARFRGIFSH
inactive: [1] 0.019 | [2] -0.004 | [3] -0.022 | [4] -0.003 | [5] -0.012 | [6] -0.011 | [7] -0.017 | [8] 0.011 | [9] 0 | [10] -0.023 | [11] -0.002 | [12] 0.015 | [13] -0.004 | [14] 0.017 | [15] -0.004 | [16] -0.022 | [18] -0.019 | [19] -0.015 | [20] 0.007
active: [17] 0.514
